Of roughly 7,900 targets only a part is listed; those with a hit were picked by preference. About 0.6% of all pairs of compound and target were hits. Unmarked numbers belong to inactive results.
Tests used:
Assay in all cases: log2 fold change, soluble protein after heating vs DMSO (PISA); higher = thermal stabilisation; K562 cells, 10 uM, 30 min; active = over 0.2 and 3.5 SD of the protein, either way, in both replicates (recomputed)
[1] = compound: CN1CCN(CCOc2cc(OC3CCOCC3)c3c(Nc4c(Cl)ccc5c4OCO5)ncnc3c2)CC1 [saracatinib]
Outline: (§1)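 Thermal stability values are relative to control samples and come from duplicates. They are expressed as log2 fold changes. For measurement, K562 cells (2×10^6 cells/mL) received 10 μM compound for 30 min, and aliquots were heated for 3 min over 48°C-58°C, pooled, and extracted at 4°C in PBS with 0.5% NP-40. Soluble protein, the supernatant after 21,000xg for 90 min, was quantified by TMTpro 16plex LC-MS/MS with equalised channel sums.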

[2] = compound: CN1CCN(c2nc(C3=C(c4c[nH]c5ccccc45)C(=O)NC3=O)c3ccccc3n2)CC1 [sotrastaurin]
Outline: as §1

[3] = compound: CN1CC[C@H](c2c(O)cc(O)c3c(=O)cc(-c4ccccc4Cl)oc23)[C@H](O)C1 [alvocidib]
Outline: as §1

[4] = compound: CN1CCc2c(c3ccccc3n2Cc2ccc(C(=O)NO)cc2)C1 [Tubastatin A]
Outline: as §1

[5] = compound: CNC(=O)C1=CC=CC=C1NC2=NC(=NC=C2Cl)NC3=C(C=C(C=C3)N4CCOCC4)OC
Outline: as §1

[6] = compound: CNC(=O)c1ccc(Nc2ncc(C(F)(F)F)c(NCc3nccnc3N(C)S(C)(=O)=O)n2)cc1 [defactinib]
Outline: as §1

[7] = compound: CNc1nc(-c2ccc3c(N)n[nH]c3c2)cc(N2C[C@@H](C(=O)NC3CCCCC3)CC[C@H]2C)n1
Outline: as §1

[8] = compound: COC(=O)[C@H](CCSC)NC(=O)C1=C(C=C(C=C1)NC[C@H](CS)N)C2=CC=CC=C2
Outline: as §1

[9] = compound: CNCc1ccc(-c2[nH]c3cc(F)cc4c3c2CCNC4=O)cc1 [rucaparib]
Outline: as §1

[10] = compound: COC(=O)N[C@@H](C)CNc1nccc(-c2cn(C(C)C)nc2-c2cc(Cl)cc(NS(C)(=O)=O)c2F)n1 [encorafenib]
Outline: as §1

Chain of UniProt Q8N5F7 (Q8N5F7 whole entry, looked up): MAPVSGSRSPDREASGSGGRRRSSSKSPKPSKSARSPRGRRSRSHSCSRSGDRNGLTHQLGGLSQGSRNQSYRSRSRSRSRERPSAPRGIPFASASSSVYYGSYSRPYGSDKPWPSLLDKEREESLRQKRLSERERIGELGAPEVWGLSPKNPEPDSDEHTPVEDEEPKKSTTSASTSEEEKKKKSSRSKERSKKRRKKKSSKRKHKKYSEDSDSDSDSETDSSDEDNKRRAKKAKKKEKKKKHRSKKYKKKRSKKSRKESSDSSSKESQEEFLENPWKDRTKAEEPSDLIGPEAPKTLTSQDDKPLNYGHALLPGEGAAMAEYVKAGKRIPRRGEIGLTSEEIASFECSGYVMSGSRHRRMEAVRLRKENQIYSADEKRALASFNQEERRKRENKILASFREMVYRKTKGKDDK
Chain of UniProt O75438 (O75438 whole entry, looked up): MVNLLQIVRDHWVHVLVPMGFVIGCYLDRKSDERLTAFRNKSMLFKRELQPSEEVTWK
Chain of UniProt O75376 (O75376 whole entry, looked up): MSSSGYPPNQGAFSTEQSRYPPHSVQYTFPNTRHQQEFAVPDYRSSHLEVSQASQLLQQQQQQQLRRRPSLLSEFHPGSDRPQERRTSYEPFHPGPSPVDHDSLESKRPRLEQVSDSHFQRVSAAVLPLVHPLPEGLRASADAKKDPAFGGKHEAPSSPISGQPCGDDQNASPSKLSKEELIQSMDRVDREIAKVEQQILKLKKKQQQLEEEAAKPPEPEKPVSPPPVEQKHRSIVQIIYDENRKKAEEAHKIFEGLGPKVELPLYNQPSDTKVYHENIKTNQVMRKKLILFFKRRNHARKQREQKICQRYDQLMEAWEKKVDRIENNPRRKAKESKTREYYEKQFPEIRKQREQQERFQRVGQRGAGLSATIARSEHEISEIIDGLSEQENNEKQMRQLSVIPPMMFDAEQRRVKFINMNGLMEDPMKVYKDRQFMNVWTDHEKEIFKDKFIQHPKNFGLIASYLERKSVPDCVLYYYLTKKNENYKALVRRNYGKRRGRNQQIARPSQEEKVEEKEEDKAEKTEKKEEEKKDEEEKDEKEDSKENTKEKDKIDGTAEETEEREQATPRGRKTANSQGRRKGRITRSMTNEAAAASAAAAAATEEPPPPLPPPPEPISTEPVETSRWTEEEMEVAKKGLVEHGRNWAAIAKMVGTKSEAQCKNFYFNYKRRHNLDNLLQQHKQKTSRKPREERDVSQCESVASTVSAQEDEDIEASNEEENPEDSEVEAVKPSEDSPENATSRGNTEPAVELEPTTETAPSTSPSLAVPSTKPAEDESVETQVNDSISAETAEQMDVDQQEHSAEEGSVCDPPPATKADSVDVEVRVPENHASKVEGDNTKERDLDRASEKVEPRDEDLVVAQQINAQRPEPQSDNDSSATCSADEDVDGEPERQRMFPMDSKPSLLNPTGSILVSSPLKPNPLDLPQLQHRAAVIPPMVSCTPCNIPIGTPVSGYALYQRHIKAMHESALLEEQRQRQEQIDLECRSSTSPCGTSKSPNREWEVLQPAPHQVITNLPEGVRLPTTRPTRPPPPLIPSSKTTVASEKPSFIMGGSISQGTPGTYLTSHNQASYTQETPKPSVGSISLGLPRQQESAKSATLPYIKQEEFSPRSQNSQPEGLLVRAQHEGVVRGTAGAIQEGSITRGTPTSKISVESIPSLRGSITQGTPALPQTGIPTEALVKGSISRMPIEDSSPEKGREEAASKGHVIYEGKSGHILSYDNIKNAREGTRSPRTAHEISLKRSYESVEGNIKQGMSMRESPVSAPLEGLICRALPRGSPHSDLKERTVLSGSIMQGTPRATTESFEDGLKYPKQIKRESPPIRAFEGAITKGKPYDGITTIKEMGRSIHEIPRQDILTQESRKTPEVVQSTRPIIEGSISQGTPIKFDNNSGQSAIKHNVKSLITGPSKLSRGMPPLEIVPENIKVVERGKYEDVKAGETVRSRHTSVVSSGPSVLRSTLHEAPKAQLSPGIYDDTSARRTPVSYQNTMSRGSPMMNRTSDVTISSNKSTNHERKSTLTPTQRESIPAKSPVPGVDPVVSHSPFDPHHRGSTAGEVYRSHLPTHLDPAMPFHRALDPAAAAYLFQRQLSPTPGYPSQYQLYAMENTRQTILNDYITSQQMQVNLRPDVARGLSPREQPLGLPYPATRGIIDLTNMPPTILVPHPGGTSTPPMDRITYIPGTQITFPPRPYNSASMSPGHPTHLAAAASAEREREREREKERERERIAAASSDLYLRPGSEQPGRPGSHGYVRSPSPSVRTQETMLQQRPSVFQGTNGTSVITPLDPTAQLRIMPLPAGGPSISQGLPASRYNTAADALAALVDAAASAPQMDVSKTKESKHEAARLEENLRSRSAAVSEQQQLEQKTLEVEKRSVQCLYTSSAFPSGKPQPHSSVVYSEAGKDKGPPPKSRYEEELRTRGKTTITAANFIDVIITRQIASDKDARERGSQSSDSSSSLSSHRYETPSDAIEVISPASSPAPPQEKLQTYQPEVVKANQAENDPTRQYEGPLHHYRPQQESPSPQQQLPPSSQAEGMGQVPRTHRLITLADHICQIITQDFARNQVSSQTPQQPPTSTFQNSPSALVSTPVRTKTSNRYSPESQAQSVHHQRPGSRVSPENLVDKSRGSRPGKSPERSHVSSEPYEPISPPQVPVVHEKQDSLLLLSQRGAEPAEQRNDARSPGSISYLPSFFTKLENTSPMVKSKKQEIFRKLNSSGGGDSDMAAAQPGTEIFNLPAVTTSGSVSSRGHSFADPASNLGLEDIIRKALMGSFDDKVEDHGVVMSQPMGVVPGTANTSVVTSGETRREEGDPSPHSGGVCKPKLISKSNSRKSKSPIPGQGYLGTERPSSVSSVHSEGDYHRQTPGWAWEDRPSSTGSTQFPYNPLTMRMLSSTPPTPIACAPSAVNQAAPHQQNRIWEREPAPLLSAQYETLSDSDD
Chain of UniProt Q70IA6 (Q70IA6 whole entry, looked up): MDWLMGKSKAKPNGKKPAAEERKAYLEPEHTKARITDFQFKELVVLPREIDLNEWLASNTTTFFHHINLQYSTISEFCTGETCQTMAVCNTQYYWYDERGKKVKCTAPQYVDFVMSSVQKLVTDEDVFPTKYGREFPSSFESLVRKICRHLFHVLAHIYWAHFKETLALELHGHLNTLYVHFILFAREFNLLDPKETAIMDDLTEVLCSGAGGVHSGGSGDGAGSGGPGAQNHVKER
Chain of UniProt Q9BZQ8 (Q9BZQ8 whole entry, looked up): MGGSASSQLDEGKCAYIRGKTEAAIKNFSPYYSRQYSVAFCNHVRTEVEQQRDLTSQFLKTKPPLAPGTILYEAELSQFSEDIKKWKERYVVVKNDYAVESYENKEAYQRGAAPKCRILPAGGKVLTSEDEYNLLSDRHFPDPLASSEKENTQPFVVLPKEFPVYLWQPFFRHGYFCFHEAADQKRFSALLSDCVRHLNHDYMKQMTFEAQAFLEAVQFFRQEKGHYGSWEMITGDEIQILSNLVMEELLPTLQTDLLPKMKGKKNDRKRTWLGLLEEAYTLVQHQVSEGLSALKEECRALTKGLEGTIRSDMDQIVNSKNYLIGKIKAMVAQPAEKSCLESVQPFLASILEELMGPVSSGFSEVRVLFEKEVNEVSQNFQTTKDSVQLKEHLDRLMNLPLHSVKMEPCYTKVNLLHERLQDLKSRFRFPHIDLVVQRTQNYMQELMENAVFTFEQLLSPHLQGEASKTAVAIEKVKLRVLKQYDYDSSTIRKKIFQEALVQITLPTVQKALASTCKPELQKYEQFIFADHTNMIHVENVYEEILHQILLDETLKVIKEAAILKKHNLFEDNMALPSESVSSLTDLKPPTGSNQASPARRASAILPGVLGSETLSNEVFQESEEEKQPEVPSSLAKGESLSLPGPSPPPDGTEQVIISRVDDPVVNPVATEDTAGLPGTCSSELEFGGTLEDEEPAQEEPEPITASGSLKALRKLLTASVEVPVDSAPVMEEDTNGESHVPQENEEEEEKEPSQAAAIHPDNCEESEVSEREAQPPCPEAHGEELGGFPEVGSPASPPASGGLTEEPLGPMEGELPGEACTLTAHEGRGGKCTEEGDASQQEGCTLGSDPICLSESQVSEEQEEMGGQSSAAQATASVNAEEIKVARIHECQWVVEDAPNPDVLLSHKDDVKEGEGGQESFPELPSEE
Chain of UniProt Q86TA1 (Q86TA1 whole entry, looked up): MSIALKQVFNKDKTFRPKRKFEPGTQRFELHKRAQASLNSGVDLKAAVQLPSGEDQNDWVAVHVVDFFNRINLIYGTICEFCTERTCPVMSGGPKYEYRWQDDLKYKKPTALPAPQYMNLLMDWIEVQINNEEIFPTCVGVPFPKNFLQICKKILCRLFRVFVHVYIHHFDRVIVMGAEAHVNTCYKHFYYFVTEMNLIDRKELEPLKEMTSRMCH
Chain of UniProt O75251 (O75251 whole entry, looked up): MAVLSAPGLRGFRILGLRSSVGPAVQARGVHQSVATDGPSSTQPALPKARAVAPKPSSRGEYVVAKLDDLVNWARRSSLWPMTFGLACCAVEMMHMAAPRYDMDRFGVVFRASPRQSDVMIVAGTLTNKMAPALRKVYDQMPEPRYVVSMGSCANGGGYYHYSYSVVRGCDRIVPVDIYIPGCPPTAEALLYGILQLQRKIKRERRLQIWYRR
Chain of UniProt Q9UI43 (Q9UI43 whole entry, looked up): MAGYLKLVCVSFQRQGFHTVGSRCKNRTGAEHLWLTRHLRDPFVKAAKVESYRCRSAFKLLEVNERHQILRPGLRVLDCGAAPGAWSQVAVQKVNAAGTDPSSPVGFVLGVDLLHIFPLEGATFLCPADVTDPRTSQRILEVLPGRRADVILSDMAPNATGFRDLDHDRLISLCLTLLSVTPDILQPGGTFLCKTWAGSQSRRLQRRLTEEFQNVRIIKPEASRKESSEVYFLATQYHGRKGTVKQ
Chain of UniProt B2RBV5 (B2RBV5 whole entry, looked up): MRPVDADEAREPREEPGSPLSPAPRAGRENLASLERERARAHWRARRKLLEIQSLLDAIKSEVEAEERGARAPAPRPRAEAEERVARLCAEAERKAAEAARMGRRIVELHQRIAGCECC
Chain of UniProt Q9BRA0 (Q9BRA0 whole entry, looked up): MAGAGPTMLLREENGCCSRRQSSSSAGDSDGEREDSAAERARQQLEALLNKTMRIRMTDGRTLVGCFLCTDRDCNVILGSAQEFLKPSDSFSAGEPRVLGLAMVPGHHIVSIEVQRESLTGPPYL

| Target | log2 fold change [1] | log2 fold change [2] | log2 fold change [3] | log2 fold change [4] | log2 fold change [5] | log2 fold change [6] | log2 fold change [7] | log2 fold change [8] | log2 fold change [9] | log2 fold change [10] |
| --- | --- | --- | --- | --- | --- | --- | --- | --- | --- | --- |
| NCK1 (UniProt P16333) | -0.198 | -0.521 (active) | -0.005 | 0.126 | -0.071 | -0.125 | 0.158 | -0.122 | – | – |
| MLST8 (UniProt Q9BVC4) | -0.124 | -0.003 | -0.034 | 0.124 | -0.116 | -0.092 | 0.014 | -0.106 | 0.099 | 0.101 |
| MRPS18B (UniProt Q9Y676) | -0.038 | 0.082 | -0.059 | 0.125 | 0.007 | -0.016 | 0.225 | -0.027 | 0.065 | 0.034 |
| NIBAN1 (UniProt Q9BZQ8) | -0.051 | -0.086 | -0.037 | 0.004 | -0.013 | -0.111 | 0.013 | -0.017 | 0.08 | 0.144 |
| P4HA2 (UniProt O15460) | 0.002 | -0.033 | 0.004 | 0.098 | 0.003 | 0.085 | 0.016 | 0.001 | 0.145 | -0.019 |
| NFYC (UniProt Q13952) | 0.011 | 0.012 | 0.054 | -0.021 | -0.022 | -0.022 | -0.019 | 0.005 | -0.041 | 0.005 |
| NDUFS7 (UniProt O75251) | -0.047 | 0.014 | -0.011 | -0.001 | -0.038 | -0.016 | -0.048 | 0.002 | -0.004 | 0.024 |
| MRPS26 (UniProt Q9BYN8) | -0.094 | -0.013 | 0.025 | 0.156 | 0.003 | -0.01 | 0.122 | 0.003 | 0.093 | 0.089 |
| NCOR1 (UniProt O75376) | 0.074 | -0.094 | -0.179 | -0.009 | -0.041 | -0.113 | -0.02 | 0.007 | 0.012 | 0 |
| NECTIN2 isoform 2 (UniProt Q92692) | 0.188 | 0.288 | – | – | 0.062 | 0.11 | 0.158 | 0.049 | -0.039 | 0.077 |
| NAA38 isoform 2 (UniProt Q9BRA0) | -0.02 | 0.009 | -0.108 | 0.081 | -0.044 | -0.101 | 0.044 | -0.058 | 0.023 | 0.022 |
| NOP53 (UniProt Q9NZM5) | -0.063 | -0.014 | 0.396 | 0.141 | -0.019 | 0.62 | 0.035 | -0.022 | 0.36 | 0.174 |
| NIPSNAP2 (UniProt C9J7B1) | – | -0.073 | – | – | – | – | – | – | – | – |
| MYH16 (UniProt Q9H6N6) | – | -0.224 | 0.138 | -0.069 | -0.075 | 0.013 | – | -0.171 | – | – |
| NOS1AP (UniProt O75052) | – | – | 0.179 | -0.112 | -0.089 | 0.193 | – | -0.074 | -0.403 | 0.092 |
| NUDT6 (UniProt P53370) | 0.063 | – | 0.165 | 0.098 | 0.014 | 0.066 | -0.023 | -0.087 | -0.38 | -0.024 |
| MITF (UniProt O75030) | – | -0.08 | – | – | 0.034 | 0.111 | – | 0.064 | -0.186 | -0.058 |
| OXR1 isoform 2 (UniProt Q8N573) | -0.138 | – | 0.051 | -0.038 | – | -0.067 | 0.092 | 0.047 | -0.008 | -0.022 |
| OSBPL2 (UniProt Q9H1P3) | – | – | -0.197 | – | – | – | – | – | – | – |
| MYSM1 (UniProt Q5VVJ2) | – | -0.294 | – | – | – | – | – | – | 0.003 | 0.13 |
| MORC2 (UniProt Q9Y6X9) | – | – | – | – | 0.124 | – | – | – | – | – |
| NME2P1 (UniProt O60361) | – | 0.057 | 0.004 | 0.059 | -0.145 | 0.034 | – | -0.017 | -0.814 (active) | 0.003 |
| MRPS16 (UniProt Q9Y3D3) | – | -0.039 | -0.098 | 0.008 | -0.115 | 0.043 | – | 0 | 0.084 | 0.138 |
| OGFOD2 (UniProt Q6N063) | 0.095 | – | -0.035 | -0.08 | 0.094 | -0.076 | 0.009 | 0.032 | -0.029 | 0.133 |
| MRM2 (UniProt Q9UI43) | 0.173 | – | -0.364 | -0.07 | 0.033 | -0.24 | 0.004 | 0.101 | – | – |
| NCOA5 (UniProt Q9HCD5) | 0.002 | 0.188 | – | – | -0.081 | – | -0.04 | – | – | – |

| Target | log2 fold change [1] | log2 fold change [2] | log2 fold change [3] | log2 fold change [4] | log2 fold change [5] | log2 fold change [6] | log2 fold change [7] | log2 fold change [8] | log2 fold change [9] | log2 fold change [10] |
| --- | --- | --- | --- | --- | --- | --- | --- | --- | --- | --- |
| MOB3B (UniProt Q86TA1) | – | – | -0.428 | -0.03 | -0.324 | -0.252 | – | 0.078 | – | – |
| NELFCD (UniProt Q8IXH7) | -0.114 | – | -0.378 | – | 0.024 | -0.228 | -0.002 | -0.085 | – | – |
| PACRGL (UniProt Q8N7B6) | – | -0.075 | – | – | – | – | – | – | – | – |
| OAF (UniProt Q86UD1) | – | 0.139 | – | – | 0.043 | – | – | – | – | – |
| MT-ND2 (UniProt P03891) | -0.183 | – | -0.321 | -0.044 | 0 | -0.008 | -0.295 | 0.085 | – | – |
| MLH1 (UniProt P40692) | -0.103 | – | -0.235 | 0.158 | – | – | -0.168 | – | – | – |
| MMADHC (UniProt Q9H3L0) | -0.044 | – | 0.031 | 0.07 | -0.011 | -0.061 | 0.062 | -0.011 | 0.139 | -0.031 |
| NA, A0A1W2PSA9 | -0.046 | – | 0.168 | -0.17 | – | – | -0.107 | – | – | – |
| NEU3 isoform 2 (UniProt Q9UQ49) | – | 0.004 | – | – | 0.091 | – | – | – | – | – |
| NDUFA7 (UniProt M0R0N0) | – | 0.201 | – | – | -0.195 | 0.076 | – | 0.093 | – | – |
| NKTR (UniProt P30414) | – | – | – | – | 0.939 (active) | – | – | – | – | – |
| NKAP (UniProt Q8N5F7) | 0.067 | – | -0.142 | 0.093 | -0.296 | 0.092 | 0.085 | 0.039 | 0.055 | 0.149 |
| NA (UniProt B2RBV5) | – | -0.057 | – | – | – | – | – | – | -0.16 | -0.09 |
| ORC3 (UniProt Q9UBD5) | – | – | – | – | – | – | – | – | 0.061 | 0.032 |
| OVCA2 (UniProt Q8WZ82) | – | – | – | – | – | – | – | – | 0.116 | -0.052 |
| MSL1 (UniProt Q68DK7) | -0.026 | 0.052 | – | – | -0.253 | -0.069 | 0.04 | -0.017 | -0.042 | -0.088 |
| NDUFB1 (UniProt O75438) | – | 0.015 | -0.042 | -0.09 | -0.01 | -0.021 | – | 0.034 | -0.035 | 0.001 |
| NUDT7 (UniProt P0C024) | – | 0.035 | – | -0.045 | 0.052 | – | – | – | – | – |
| MYO19 (UniProt Q96H55) | -0.066 | – | 0.001 | – | -0.046 | 0.093 | 0.09 | 0.103 | – | – |
| NOLC1 isoform 3 (UniProt Q14978) | – | – | 0.083 | – | 0.018 | – | – | – | – | – |
| MOB2 isoform 3 (UniProt Q70IA6) | – | – | -0.017 | -0.073 | -0.123 | – | – | – | – | – |
| NMU (UniProt P48645) | -0.017 | – | 0.044 | 0.149 | -0.055 | -0.08 | -0.09 | -0.042 | -0.076 | 0.034 |
| NRGN (UniProt Q92686) | – | – | – | – | 0.01 | – | – | – | – | – |
| NAP1L1 (UniProt B7Z9C2) | -0.168 | – | – | – | 0.041 | -0.117 | -0.706 | -0.007 | -0.041 | -0.114 |
| NA, A0A494C071 | 0.033 | – | 0.062 | -0.197 | – | 0.044 | -0.062 | 0.124 | -0.359 | 0.027 |

Source: the supplement of paper PMC10849652
